# Data reported in PubChem BioAssay.
# The source made the active and inactive calls. Unless noted, no stated cut-off is given here; in the data, active means inhibition above about 42%; inactive means the rest.
# Tests used:
# [1] = StAR promoter reporter inhibitors, counter-screen for LRH-1 inverse agonist project, cell-based, luminescence, high throughput (AID 651611; in the data active means inhibition above about 28%); settings: StAR promoter luciferase reporter counterscreen, at 3.6 µM, hits give high values
# [2] = target: Nuclear receptor subfamily 5 group A member 2 (Homo sapiens) (UniProt O00482); assay: NR5A2 activity suppression in reporter cells – cell-based, luminescence, confirmation (AID 651613); settings: cell-based LRH-1 luciferase reporter, inverse agonism; at 3.6 µM; hits give high values;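 further: HEK293T cells co-transfected with LRH-1 and StAR promoter luciferase reporter; 0% = vehicle wells and 100% = parental cells lacking receptor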
# Chain of Nuclear receptor subfamily 5 group A member 2 (Homo sapiens) (O00482 whole entry, looked up): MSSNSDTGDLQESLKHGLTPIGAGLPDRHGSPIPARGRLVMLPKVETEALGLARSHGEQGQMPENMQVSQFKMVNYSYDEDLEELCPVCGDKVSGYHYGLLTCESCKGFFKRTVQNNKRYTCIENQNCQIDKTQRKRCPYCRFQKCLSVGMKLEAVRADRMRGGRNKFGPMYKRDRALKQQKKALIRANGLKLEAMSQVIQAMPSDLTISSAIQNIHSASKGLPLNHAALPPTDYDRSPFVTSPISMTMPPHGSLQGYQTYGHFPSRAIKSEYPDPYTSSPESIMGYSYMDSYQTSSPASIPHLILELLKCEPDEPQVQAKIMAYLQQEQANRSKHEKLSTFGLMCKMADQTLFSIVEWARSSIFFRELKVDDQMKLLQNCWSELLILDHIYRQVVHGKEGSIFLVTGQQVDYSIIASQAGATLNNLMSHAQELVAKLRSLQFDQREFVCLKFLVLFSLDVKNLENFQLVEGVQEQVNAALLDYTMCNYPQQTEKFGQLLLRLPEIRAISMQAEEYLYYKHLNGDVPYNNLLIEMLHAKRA
# [3] = target: Steroidogenic factor 1 (Homo sapiens) (UniProt Q13285); assay: inverse agonism at SF1 nuclear receptor – cell-based, luminescence, high throughput, counter-screen for LRH-1 inverse agonist project (AID 651614; in the data active means inhibition above about 44%;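 further: cells cotransfected with StAR promoter reporter and SF1 expression vector; 0% = vehicle on cells with receptor and 100% = vehicle on cells lacking receptor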); settings: cell-based SF1 luciferase reporter, at 3.6 µM, hits give high values
# Chain of Steroidogenic factor 1 (Homo sapiens) (Q13285 whole entry, looked up, the tested form may be a part): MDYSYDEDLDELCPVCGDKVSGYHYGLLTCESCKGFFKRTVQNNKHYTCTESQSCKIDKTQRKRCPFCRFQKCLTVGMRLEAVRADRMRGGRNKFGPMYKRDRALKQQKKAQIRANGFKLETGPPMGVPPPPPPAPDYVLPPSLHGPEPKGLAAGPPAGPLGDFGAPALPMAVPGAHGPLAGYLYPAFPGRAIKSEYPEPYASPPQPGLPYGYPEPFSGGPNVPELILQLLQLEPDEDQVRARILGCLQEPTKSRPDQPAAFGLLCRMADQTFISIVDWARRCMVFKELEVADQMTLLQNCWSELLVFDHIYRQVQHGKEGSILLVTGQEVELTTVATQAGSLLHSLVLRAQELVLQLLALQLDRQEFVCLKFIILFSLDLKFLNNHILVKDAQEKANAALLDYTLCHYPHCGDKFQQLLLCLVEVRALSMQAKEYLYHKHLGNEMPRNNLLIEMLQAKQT
# [4] = compounds suppressing VP16-driven luciferase signal – cell-based, luminescence, high throughput, counter-screen for LRH-1 inverse agonist project (AID 651615; in the data active means inhibition above about 33%); settings: Gal4-VP16 luciferase reporter cells, at 3.6 µM, hits give high values
Compound,inhibition [1],inhibition [2],inhibition [3],inhibition [4]
C[C@@H]1CN([C@@H](C)CO)S(=O)(=O)c2ccc(-c3ccc(C#N)cc3)cc2O[C@@H]1CN(C)Cc1ccccn1,24.5% (inactive),51.8% (active),48% (active),-14.3% (inactive)
CCn1c2ccccc2c2cc(/C=N/n3c(C)nnc3C)ccc21,27.4% (inactive),26.4% (inactive),38.5% (inactive),-25% (inactive)
CCC1(C)OC(=O)N2CCc3c(C)[nH]c4c(C)ccc(c34)C21C (stereo not given),8.96% (inactive),41.6% (active),44.9% (active),12.7% (inactive)
CC1=[N+](C)c2c(ccc3cccnc23)C1(C)C,12.2% (inactive),38.6% (inactive),58.7% (active),29.2% (inactive)
COc1ccc(-c2cnc3c(NC=O)cc(-c4ccc(S(C)(=O)=O)cc4)cn23)cc1OC,-4.42% (inactive),63% (active),58.1% (active),30.2% (inactive)
COc1ccc(NC(=O)CS(=O)(=O)c2ccc(C)cc2)c(OC)c1,17% (inactive),53.1% (active),56% (active),-1.68% (inactive)
O=[N+]([O-])c1cnccc1Nc1ccc(Cl)cc1,15.6% (inactive),64.1% (active),60.5% (active),18.9% (inactive)
CCCCNC(=O)COC(=O)c1c2c(nc3ccccc13)/C(=C\c1cccs1)CC2,-10.4% (inactive),34.9% (inactive),12.3% (inactive),26.5% (inactive)
COCc1cc(C)n(CC(=O)Nc2ccc(N3CCOCC3)c(Cl)c2)c(=O)c1C#N,-4.28% (inactive),40.5% (inactive),40.9% (inactive),6.57% (inactive)
COc1ccc(OC)c(C2NC(=O)c3sc(=S)n(-c4ccccc4)c3N2)c1 (stereo not given),10.5% (inactive),53.5% (active),45.4% (active),-4.35% (inactive)
Cc1ccc(-n2c(SCC(=O)NCc3ccco3)nc3sc4c(c3c2=O)CC(C)(C)SC4)cc1,17.6% (inactive),56.1% (active),44.8% (active),6.61% (inactive)
O=C(Nc1ccccc1Cl)c1ccc([N+](=O)[O-])o1,29.4% (active),63.9% (active),75.9% (active),-5.01% (inactive)
O=C(CSc1ncn[nH]1)Nc1ccc(Cl)c(Cl)c1,18.4% (inactive),45.2% (active),39% (inactive),20.6% (inactive)
CCOc1ccc(CCNC(=O)COC(=O)c2cccc(S(=O)(=O)N3CCCC3)c2)cc1OCC,-4.16% (inactive),58.6% (active),54.1% (active),9.86% (inactive)
CCc1cc(=O)oc2cc(C)cc(OCC(=O)NC3CC3)c12,-0.05% (inactive),66.5% (active),55.9% (active),10.2% (inactive)
O=C(c1ccc(Oc2ccc(Cl)cc2)c([N+](=O)[O-])c1)N1CCCC1,-14.7% (inactive),33.5% (inactive),38% (inactive),-0.01% (inactive)
CCOc1ccc(NC(=O)CSc2nnc(C(C)C)n2CC)cc1,0.92% (inactive),49.3% (active),50.3% (active),-3.19% (inactive)
O=[N+]([O-])c1cnccc1Nc1ccccc1,7.45% (inactive),62% (active),58.9% (active),1.98% (inactive)

Compound,inhibition [1],inhibition [2],inhibition [3],inhibition [4]
COc1ccccc1-c1cc(NC=O)c2ncc(-c3ccc(S(C)(=O)=O)cc3)n2c1,31.8% (active),42.8% (active),46.9% (active),-33.2% (inactive)
COc1cc(C(=O)NC2CCN(C)CC2)ccc1Nc1ncc2c(n1)N(C1CCCCC1)CCC(=O)N2C,60.6% (active),54.4% (active),40% (inactive),-159% (inactive)
CCN1C(=O)c2cccc3c(NC(=O)c4cccc(N5C(=O)CCC5=O)c4)ccc1c23,21.9% (inactive),51.3% (active),50.1% (active),-48.1% (inactive)
C/C(=N\Nc1nc2ccccc2[nH]1)c1ccccn1,71.4% (active),83.1% (active),73.9% (active),2.13% (inactive)
CCCc1nc2cc(C)c(Br)c(C)n2c1Cc1ccc(OC)cc1C,15.2% (inactive),48.3% (active),45.3% (active),5.35% (inactive)
CC(=O)Oc1ccc(-c2ccc(C(=O)Nc3cccc(S(=O)(=O)N4CCOCC4)c3)cc2)cc1,25.5% (inactive),35.1% (inactive),52.1% (active),59.4% (active)
CN1c2ccccc2C(C)(C)C12C=Nc1c(cc(N3CCOCC3)c3ccccc13)O2 (stereo not given),9% (inactive),19.1% (inactive),21.1% (inactive),4.98% (inactive)
CCOC(=O)c1c(C)[nH]c(C(=O)COC(=O)/C=C/c2ccc3c(c2)OCO3)c1C,13% (inactive),36.5% (inactive),43.6% (active),7.82% (inactive)
NC(=S)N/N=C/c1ccc(-n2nncc2-c2ccc(Cl)cc2)cc1,12% (inactive),51.6% (active),56.4% (active),6.68% (inactive)
Cc1ccccc1N=C1NC(=O)/C(=C/c2cccnc2)S1,13.1% (inactive),39.8% (inactive),40.2% (inactive),8.55% (inactive)
O=C(Nc1ccc(Nc2ccccc2)cc1)c1cc([N+](=O)[O-])ccc1Cl,6% (inactive),52.7% (active),53.4% (active),9.35% (inactive)
O=C(N/N=C/c1ccc([N+](=O)[O-])o1)c1ccccc1-n1cccc1,32.3% (active),71.6% (active),63.4% (active),0.97% (inactive)
CCOCC(=O)Nc1ccc(S(=O)(=O)NCCc2ccccc2)cc1,10.5% (inactive),48.3% (active),43.2% (active),11.4% (inactive)
CC(C)c1cc(NC(=O)CCl)on1,35.2% (active),47.4% (active),51.9% (active),-11.4% (inactive)
COc1ccc(CCNC(=O)CSc2ccc(NC(C)=O)cc2)cc1OC,9.56% (inactive),53.8% (active),53.4% (active),-3.78% (inactive)
N#CC1=C(N)C(C#N)(C#N)[C@H](c2c(F)cccc2F)[C@H]2CC3(CC=C12)OCCO3,16.1% (inactive),60.9% (active),54% (active),17.2% (inactive)
O=C(Nc1ccc(S(=O)(=O)N2CCCC2)cc1)c1ccc([N+](=O)[O-])o1,26.2% (inactive),58.8% (active),62.7% (active),15.1% (inactive)
